# Reference: PubChem BioAssay
# Activity calls are given as the source filed them. Unless noted, how the calls were made is not given here.
# What was measured:
# [1] = system: Wnt5a (protein binding on small-molecule microarray); assay: small molecules binding Wnt5a protein – biophysical, small-molecule microarray, 635/667 nm fluorescence, primary screen (AID 1142); settings: 635 nm fluorescence, higher = more signal;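 further: fluorescence read at 667 nm with signal to noise per printed feature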
# [2] = ATP-based viability of Huh7 replicon cells – cell-based, CellTiter-Glo luminescence, basal, 48 h, cytotoxicity control for HCV replication inhibitor project, primary screen (AID 1143); settings: higher = more signal, called active from +8 up or from −8 down;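 further: Huh7 hepatoma cells carrying a hepatitis C replication reporter with no stimulus; test concentration not given here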
# [3] = Pseudomonas biofilm growth suppression – PAO1 strain, BacTiter-Glo luminescence, LB-PBS, primary screen (AID 1144); settings: P. aeruginosa PAO1 biofilm, 12 h, higher = more signal
# [4] = basal CRE-LacZ reporter activity in PC12 – cell-based, unstimulated, primary screen (AID 1145); settings: no forskolin, luminescence, 4.5 h, higher = more signal, called active from +8 up or from −8 down
# [5] = forskolin-driven CRE-LacZ activity in PC12 – cell-based, CRE-LacZ reporter, forskolin-stimulated, primary screen (AID 1146); settings: luminescence, 4.5 h, higher = more signal, called active from +8 up or from −8 down;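 further: PC12 cells with 6xCRE LacZ reporter stimulated by forskolin 10 µM; beta-galactosidase reporter signal reflecting CREB driven transcription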
# [6] = target: Streptavidin (Streptomyces avidinii) (UniProt P22629); assay: compounds binding control protein streptavidin – biophysical, small-molecule microarray, 635/667 nm fluorescence, artefact control for SMM compound annotation, primary screen (AID 1147); settings: higher = more signal;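 further: signal reflects streptavidin binding to arrayed compounds as a control protein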
# [7] = probe aInhba binding on compound microarray – biochemical, small-molecule microarray, 635/667 nm fluorescence, primary screen (AID 1148); settings: higher = more signal;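 further: score merges 667nm spot fluorescence with signal-to-noise for antibody binding to printed compounds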
# Torsin-1A (Homo sapiens) [8] = target: Torsin-1A (Homo sapiens) (UniProt O14656); assay: TOR1A wild-type binding on microarray – cell lysate, small-molecule microarray, lysate, 635/667 nm, primary screen (AID 1149); settings: COS7 hTOR1A-WT lysate, 635 nm fluorescence, higher = more signal
# Torsin-1A (Homo sapiens) [9] = target: Torsin-1A (Homo sapiens) (UniProt O14656); assay: torsin A mutant lysate binding on microarrays – cell lysate, small-molecule microarray, COS7 lysate, 635/667 nm fluorescence, primary screen (AID 1150); settings: COS7 hTOR1A mutant lysate, 635 nm fluorescence, higher = more signal;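 further: score pools 667 nm emission and signal to noise measuring lysate protein binding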
# [10] = system: Sonic hedgehog protein (Shh); assay: Sonic hedgehog microarray binding compounds – biochemical, small-molecule microarray, 635/667 nm fluorescence, primary screen (AID 1151); settings: 635 nm fluorescence, higher = more signal;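 further: Shh protein binding to compounds spotted on small-molecule microarray slides; score combines spot fluorescence intensity with signal-to-noise across triplicate slides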
# [11] = optical density shifts of acrAB sulA E. coli – strain DRC41, OD650, 48 h, E. coli filamentation inducer project, primary screen (AID 1152); settings: higher = more signal, called active from +8 up or from −8 down;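 further: E. coli MC1000 strain DRC41 lacking acrAB efflux pump and sulA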
# [12] = probe aLefty1 binding on compound microarray – biochemical, small-molecule microarray, 635/667 nm fluorescence, primary screen (AID 1153); settings: higher = more signal;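 further: score merges spot fluorescence with signal-to-noise ratio from the scanned slide images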
# [13] = plasmodial surface anion channel blockers, osmotic lysis – cell-based, P. falciparum Indochina, OD700, 1 h, primary screen (AID 1154); settings: P. falciparum Indochina infected RBC osmotic lysis, higher = more signal, called active from +8 up or from −8 down
# [14] = plasmodial surface anion channel blockers, osmotic lysis – cell-based, P. falciparum Indochina, OD700, 2 h, primary screen (AID 1155);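 further: lysis reports solute entry through the parasite surface anion channel PSAC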; settings: P. falciparum Indochina infected erythrocytes, higher = more signal, called active from +8 up or from −8 down
# [15] = changes in parasitized red cell lysis, either direction – P. falciparum Indochina, OD700, 3 h, PSAC antagonist project, primary screen (AID 1156); settings: P. falciparum-infected erythrocytes, osmotic lysis, higher = more signal, called active from +8 up or from −8 down
# [16] = plasmodial surface anion channel blockers, osmotic lysis – cell-based, P. falciparum Indochina, OD700, 18 h, primary screen (AID 1157); settings: P. falciparum Indochina infected erythrocytes, osmotic lysis OD700, 18 h; higher = more signal, called active from +8 up or from −8 down
# [17] = S6 kinase pathway phospho-S6 level changes – cell-based, A549, cytoblot, luminescence, serum-stimulated, primary screen (AID 1158); settings: 5 h, higher = more signal;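 further: serum-stimulated A549 lung adenocarcinoma cells; signal is phosphorylated S6 detected by cytoblot immunostaining with HRP secondary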
# [18] = target: NADPH oxidase 2 (Homo sapiens) (UniProt P04839); assay: compounds shifting NOX2 Amplex Red fluorescence – cell-based, HEK293-NOX2, PMA-stimulated, NOX inhibitor project, primary screen (AID 1159); settings: 45 min, higher = more signal, called active from +8 up or from −8 down; further: test concentration not given here
# [19] = target: NADPH oxidase 4 (Homo sapiens) (UniProt Q9NPH5); assay: compounds shifting NOX4 Amplex Red fluorescence – cell-based, HEK293-NOX4, tetracycline-induced, NOX inhibitor project, primary screen (AID 1160); settings: HEK293-NOX4, Amplex Red H2O2 fluorescence, 45 min; higher = more signal, called active from +8 up or from −8 down
# [20] = target: NADPH oxidase 5 (Homo sapiens) (UniProt Q96PH1); assay: compounds shifting NOX5 Amplex Red fluorescence – cell-based, HEK293-NOX5, NOX inhibitor project, primary screen (AID 1161); settings: HEK293-NOX5, ionomycin, 45 min, higher = more signal
# NADPH oxidase 5 (Homo sapiens), sequence (Q96PH1 whole entry, looked up): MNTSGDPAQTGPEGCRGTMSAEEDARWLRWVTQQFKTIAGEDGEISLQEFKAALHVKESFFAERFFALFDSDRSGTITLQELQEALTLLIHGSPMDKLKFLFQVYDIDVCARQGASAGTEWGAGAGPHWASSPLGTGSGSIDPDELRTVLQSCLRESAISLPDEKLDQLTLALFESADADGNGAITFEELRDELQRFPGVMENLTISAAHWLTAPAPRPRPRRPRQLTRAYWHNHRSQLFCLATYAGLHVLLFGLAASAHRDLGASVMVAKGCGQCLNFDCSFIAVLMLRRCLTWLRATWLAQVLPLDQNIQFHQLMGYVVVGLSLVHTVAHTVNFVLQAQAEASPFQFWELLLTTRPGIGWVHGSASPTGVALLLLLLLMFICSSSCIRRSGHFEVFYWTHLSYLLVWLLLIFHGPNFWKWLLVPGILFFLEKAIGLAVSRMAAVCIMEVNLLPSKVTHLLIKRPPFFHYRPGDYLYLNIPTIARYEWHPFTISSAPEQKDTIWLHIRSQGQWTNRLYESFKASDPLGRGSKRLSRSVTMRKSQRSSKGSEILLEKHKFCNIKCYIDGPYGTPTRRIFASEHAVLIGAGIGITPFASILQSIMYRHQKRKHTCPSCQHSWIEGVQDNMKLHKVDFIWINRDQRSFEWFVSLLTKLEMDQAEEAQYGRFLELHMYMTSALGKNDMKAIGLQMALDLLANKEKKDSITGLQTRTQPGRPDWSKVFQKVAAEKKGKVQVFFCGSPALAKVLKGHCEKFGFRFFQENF
# Torsin-1A (Homo sapiens), sequence (O14656 whole entry, looked up): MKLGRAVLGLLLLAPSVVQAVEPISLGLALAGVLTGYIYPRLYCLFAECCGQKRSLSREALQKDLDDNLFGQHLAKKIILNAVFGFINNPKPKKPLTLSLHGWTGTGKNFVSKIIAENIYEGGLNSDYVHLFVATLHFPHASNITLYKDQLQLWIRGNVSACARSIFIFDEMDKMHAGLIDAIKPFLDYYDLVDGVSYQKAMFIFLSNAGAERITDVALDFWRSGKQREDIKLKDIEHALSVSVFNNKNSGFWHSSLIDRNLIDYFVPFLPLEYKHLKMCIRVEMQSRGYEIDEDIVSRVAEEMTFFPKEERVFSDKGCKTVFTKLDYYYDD
# NADPH oxidase 2 (Homo sapiens), sequence (P04839 whole entry, looked up): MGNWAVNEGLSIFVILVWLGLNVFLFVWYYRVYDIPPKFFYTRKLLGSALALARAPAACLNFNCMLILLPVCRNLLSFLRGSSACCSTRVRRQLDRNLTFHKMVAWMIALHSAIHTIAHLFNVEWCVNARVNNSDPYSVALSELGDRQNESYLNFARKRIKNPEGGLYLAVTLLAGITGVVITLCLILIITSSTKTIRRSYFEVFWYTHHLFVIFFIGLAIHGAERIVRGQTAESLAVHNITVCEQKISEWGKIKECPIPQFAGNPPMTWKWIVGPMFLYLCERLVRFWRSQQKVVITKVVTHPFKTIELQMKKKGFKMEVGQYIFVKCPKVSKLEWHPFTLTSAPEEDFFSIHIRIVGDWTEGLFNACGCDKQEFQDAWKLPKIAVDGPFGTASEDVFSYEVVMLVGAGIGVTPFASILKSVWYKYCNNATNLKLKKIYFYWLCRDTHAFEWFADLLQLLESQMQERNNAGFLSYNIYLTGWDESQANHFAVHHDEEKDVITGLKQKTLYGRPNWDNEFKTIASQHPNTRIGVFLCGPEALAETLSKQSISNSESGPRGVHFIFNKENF
# Streptavidin (Streptomyces avidinii), sequence (P22629 whole entry, looked up): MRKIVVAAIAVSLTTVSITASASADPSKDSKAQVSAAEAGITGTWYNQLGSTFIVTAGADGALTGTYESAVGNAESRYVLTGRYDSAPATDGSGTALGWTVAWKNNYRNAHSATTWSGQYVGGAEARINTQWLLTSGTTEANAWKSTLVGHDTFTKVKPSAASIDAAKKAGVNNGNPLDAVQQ
# NADPH oxidase 4 (Homo sapiens), sequence (Q9NPH5 whole entry, looked up): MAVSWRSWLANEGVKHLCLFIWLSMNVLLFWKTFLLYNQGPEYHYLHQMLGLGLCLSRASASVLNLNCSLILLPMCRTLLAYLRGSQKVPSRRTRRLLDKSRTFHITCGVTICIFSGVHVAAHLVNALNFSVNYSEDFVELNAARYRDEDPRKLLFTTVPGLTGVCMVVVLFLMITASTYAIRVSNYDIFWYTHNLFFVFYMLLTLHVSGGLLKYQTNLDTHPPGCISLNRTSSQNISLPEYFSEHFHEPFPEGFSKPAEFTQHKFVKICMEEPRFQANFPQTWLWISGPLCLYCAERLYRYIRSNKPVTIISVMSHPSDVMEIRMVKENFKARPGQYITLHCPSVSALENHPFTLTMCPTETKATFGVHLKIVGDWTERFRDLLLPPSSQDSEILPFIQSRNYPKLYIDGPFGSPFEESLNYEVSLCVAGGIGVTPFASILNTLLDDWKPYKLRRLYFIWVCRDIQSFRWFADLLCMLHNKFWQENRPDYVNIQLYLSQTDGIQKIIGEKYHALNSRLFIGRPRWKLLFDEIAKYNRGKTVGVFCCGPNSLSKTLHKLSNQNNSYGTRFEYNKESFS
Compound,composite z-score [1],z-score [2],z-score [3],z-score [4],z-score [5],composite z-score [6],composite z-score [7],composite z-score (Torsin-1A (Homo sapiens) [8]),composite z-score (Torsin-1A (Homo sapiens) [9]),composite z-score [10],z-score [11],composite z-score [12],z-score [13],z-score [14],z-score [15],z-score [16],z-score [17],z-score [18],z-score [19],z-score [20]
CC(C)=CCCC(C)=CCON=C1C[C@@H](O)[C@@H](O)[C@@H]2[C@@H]3C(=O)N(Cc4ccc5c(c4)OCO5)C(=O)[C@@H]3CC[C@@H]12,-0.0188,-0.292 (inactive),0.73 (inactive),0.252 (inactive),0.217 (inactive),1.19,-0.0791,1.01,0.606,0.816,0.253 (inactive),0.0315,31.3 (active),5.69 (inactive),2.24 (inactive),1.46 (inactive),-0.274,-1.3 (inactive),-0.0437 (inactive),-2.6
CCOC(=O)[C@H](CC(C)C)NC(=O)CCC1CC(OC(=O)NCc2ccc3c(c2)OCO3)CC2(CCCC(COC(=O)NCCC(C)C)O2)O1 (stereo not given in full),0.0093,-0.172 (inactive),-0.32 (inactive),-0.889 (inactive),0.128 (inactive),0.0476,-0.128,-0.0916,-0.0963,0.54,-0.213 (inactive),-0.768,2.17 (inactive),-0.299 (inactive),-0.443 (inactive),0.0255 (inactive),-0.0096,0.246 (inactive),0.115 (inactive),0.165
O=C1C2=CC[C@H]3C(=O)N(c4ccc(F)cc4F)C(=O)[C@H]3[C@H]2[C@H](O)[C@@H]2O[C@H]12,0.28,0.612 (inactive),-0.845 (inactive),-0.202 (inactive),0.305 (inactive),0.447,-0.0221,0.528,0.308,0.389,-0.138 (inactive),0.558,-0.487 (inactive),-0.122 (inactive),-0.708 (inactive),-0.0627 (inactive),0.311,0.0832 (inactive),0.0553 (inactive),-0.191
CC(C)[C@@H](OCc1ccccc1)[C@H](C)C=NO[C@@H](C)c1cn([C@H](CO)Cc2ccccc2)nn1,-0.0307,-0.927 (inactive),0.496 (inactive),0.843 (inactive),-0.0785 (inactive),-0.0202,-0.107,0.752,0.441,0.26,0.502 (inactive),0.086,1.82 (inactive),-0.246 (inactive),-0.038 (inactive),0.245 (inactive),-0.78,-1.07 (inactive),-0.046 (inactive),-0.543
COc1ccc(COC(=O)NN=C2C[C@@H](O)[C@@H](O)[C@@H]3[C@@H]4C(=O)N(C[C@@H]5CCCO5)C(=O)[C@@H]4CC[C@H]23)cc1,-0.109,0.338 (inactive),0.296 (inactive),0.159 (inactive),-0.166 (inactive),0.669,0.0275,-0.858,-0.48,-1.12,-0.39 (inactive),0.544,3.23 (inactive),0.632 (inactive),0.398 (inactive),0.548 (inactive),-0.308,-3.46 (inactive),0.223 (inactive),0.0239
CCOC(=O)CCN1C(=O)[C@H]2[C@H]3[C@H](O)[C@H](O)CC(=NOCC=C(C)CCC=C(C)C)[C@@H]3CC[C@H]2C1=O,0.377,0.16 (inactive),0.0232 (inactive),0.875 (inactive),0.427 (inactive),0.111,0.0756,0.957,0.588,1.02,-0.879 (inactive),-0.193,0.0845 (inactive),0.278 (inactive),-0.931 (inactive),-0.014 (inactive),0.233,-0.737 (inactive),0.511 (inactive),-0.0503
CC(CCN1CCCCc2nc(C)c(C)cc21)=NOC[C@@H](O)[C@H]1O[C@@H]2OC(C)(C)O[C@@H]2[C@H]1O,0.228,1.06 (inactive),-0.0386 (inactive),-0.0824 (inactive),1.41 (inactive),-0.0979,-0.248,0.477,0.296,1.62,-1.25 (inactive),-0.265,0.422 (inactive),0.726 (inactive),0.637 (inactive),0.244 (inactive),-0.67,0.0801 (inactive),0.413 (inactive),-0.216
CCN1C(C)=C(C(=O)OC)[C@@H](c2ccccc2)N2C(=O)[C@](O)(C(=O)OC)CC(C(C)=O)=C12,0.24,0.0021 (inactive),-0.63 (inactive),-0.324 (inactive),-0.482 (inactive),-0.466,-0.0986,0.837,0.153,0.742,-0.0844 (inactive),-0.22,0.725 (inactive),0.893 (inactive),0.62 (inactive),0.195 (inactive),0.825,0.188 (inactive),0.724 (inactive),0.697
C=CCOCC1CN2[C@@H](CC[C@@H](C)[C@@H]2c2ccc(Br)cc2)C(=O)O1 (stereo not given in full),-0.234,-0.0112 (inactive),1.1 (inactive),0.829 (inactive),-0.0565 (inactive),0.0804,-0.367,0.318,0.499,0.257,0.298 (inactive),-0.147,0.517 (inactive),0.456 (inactive),-1.14 (inactive),0.247 (inactive),-0.665,0.286 (inactive),-0.604 (inactive),-2.74
